# Assay outcomes as filed in PubChem BioAssay.
# A selection: hits, their analogues and other compounds. The true share with any hit is near 2.6%.
# ABCB6 inh 2 = inhibitors of human ABC transporter ABCB6; Q9NP58; K562-ABCB6 porphyrin accumulation, flow cytometry, 1 h; hits give low values; fluorescence ratio to DMSO, % at 10 µM; 360,000 compounds, 0.19% hits; AID 602162;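 active = fluorescence ratio to DMSO below 75%, the collection mean minus 3 SD; inconclusive = too few cells collected in the well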;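 also: signal is porphyrin accumulated inside mitochondria; lower ratio means ABCB6 inhibition with less porphyrin fluorescence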
# MLLE-PAM2 inh = inhibitors of microRNA-mediated deadenylation, human PABP1 MLLE binding; P11940; GST-MLLE / FITC-PAM2 fluorescence polarization; inhibition, % at 20 µM; 360,000 compounds, 0.36% hits; AID 588489; in the data active = inhibition above about 35%, passing the limit was not always enough
# Target sequence (P11940 whole entry, looked up): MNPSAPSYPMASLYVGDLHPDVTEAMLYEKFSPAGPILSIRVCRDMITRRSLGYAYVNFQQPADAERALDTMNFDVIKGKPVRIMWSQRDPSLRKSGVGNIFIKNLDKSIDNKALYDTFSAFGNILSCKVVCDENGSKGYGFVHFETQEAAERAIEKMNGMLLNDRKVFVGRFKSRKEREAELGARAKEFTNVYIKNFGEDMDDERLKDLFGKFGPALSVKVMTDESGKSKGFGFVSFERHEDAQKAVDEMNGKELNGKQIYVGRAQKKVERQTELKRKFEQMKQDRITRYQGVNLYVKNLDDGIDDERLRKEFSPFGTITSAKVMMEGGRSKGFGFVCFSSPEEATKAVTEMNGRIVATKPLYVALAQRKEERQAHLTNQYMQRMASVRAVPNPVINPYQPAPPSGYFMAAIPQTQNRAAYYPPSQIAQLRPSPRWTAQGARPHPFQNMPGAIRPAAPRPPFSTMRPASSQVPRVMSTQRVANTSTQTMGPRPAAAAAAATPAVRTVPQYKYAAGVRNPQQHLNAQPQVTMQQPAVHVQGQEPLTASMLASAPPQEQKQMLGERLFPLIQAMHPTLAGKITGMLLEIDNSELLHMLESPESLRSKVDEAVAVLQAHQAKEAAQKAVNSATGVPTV
# PABP polyA inh = PABP-poly(A) binding inhibition | P11940 | PABP-poly(A) RNA binding, fluorescence polarization | calls only at 35 µM | 290,000 compounds, 1% hits;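 also: calls also rest on retests at 20 µM and on dose response follow-up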
# PHOSPHO1 block = blocks human PHOSPHO1 phosphatase activity | 290,000 compounds, 1.1% hits | recombinant PHOSPHO1, absorbance phosphatase assay | inhibition, % at 13.3 µM | Q8TCT1; in the data active = inhibition above about 60%
# AI-2 QS mod = Vibrio harveyi AI-2 quorum sensing modulation; Vibrio harveyi JMH597 AI-2 luminescence/OD600 ratio, 9 h; hits give low values; strain lacks LuxN and CqsS sensors; 0 = neutral-control median; AID 2094; 300,000 compounds, 0.4% hits; activity change, % at 7.5 µM; in the data active = activity change below about -75%, passing the limit was not always enough; inconclusive = no clear call, values can overlap the other calls;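 also: luminescence divided by OD600 gain over 9 h not by final OD600 alone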
# eIF4H inh = inhibitors of RNA binding by human eIF4H; 290,000 compounds, 0.94% hits; Q15056; inhibition, % at 35 µM; eIF4H fluorescence polarization binding assay;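 also: calls also rest on retests at 20 µM and on dose response follow-up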
# Numbers stand for hits; 0 = inactive; ? = inconclusive; - = no result given; + = active, no number. Unless noted, no rule for the calls is given here.
SMILES,ABCB6 inh 2,MLLE-PAM2 inh,PABP polyA inh,PHOSPHO1 block,AI-2 QS mod,eIF4H inh
COc1ccc(Cc2nn3c(-c4cc(OC)c(OC)c(OC)c4)nnc3s2)cc1,0,0,0,0,0,0
CCCCc1ccc(-c2csc(/C(C#N)=C\c3ccco3)n2)cc1,0,0,0,0,0,55
Cc1cc(NS(=O)(=O)c2ccc(NC(=S)NC(=O)c3ccc(Br)cc3)cc2)no1,0,42,0,0,0,0
CCOC(=O)N1CCN(C(=O)C[C@@H]2C[C@@]3(C(=O)OCC)CCC=C3N(Cc3cccc4ccccc34)C2=O)CC1,0,-,-,-,-,-
Cc1ccc(-c2csc(Nc3ccc(C(=O)O)cc3)[n+]2Cc2ccccc2)cc1,0,0,0,62,0,0
CCOC(=O)CNC(=O)CSc1nc(-c2cccc(C)c2)ns1,0,41,0,0,0,0
CCC(=O)N1CCC(C)(C(=O)Nc2ccc3c(c2)OCCO3)C1 (centres undefined),0,0,-,-,-,-
Cc1nc2cc(Cl)ccc2n1-c1ccccc1,0,0,0,0,0,0
CCCCCCCCN1C(=O)[C@H](CC(=O)NCc2cccc3ccccc23)C[C@@]2(C(=O)OCC)CCCC=C12,0,-,-,-,-,-
CC(C)C[C@@H](CN1CCC[C@H]1CN1C(=O)C(=O)NC[C@@H]1Cc1ccccc1)N1C[C@H](Cc2ccccc2)N(CC2CCCCCC2)C(=O)C1=O,0,-,-,-,-,-
CCOC(=O)C1(C)/C(=N/Nc2ccccc2OC)C(=O)C(=O)N1c1ccccc1 (centres undefined),0,0,0,0,0,0
CCOC(=O)CC(=O)CSc1nc(-c2cccnc2)ccc1C#N,0,0,+,0,0,69
O=C(NCc1cccnc1)C1CCN(S(=O)(=O)c2cccnc2)CC1,0,0,0,0,0,0
O=C(Nc1ncc2c(n1)-c1ccccc1OC2)c1cccc([N+](=O)[O-])c1,0,0,0,0,0,0
CCNC(=O)C1CCCN(C(=O)c2ccccc2OC(F)(F)F)CC1 (centres undefined),0,0,-,-,-,-
COc1ccccc1C(=O)N/C(=C/c1ccco1)C(=O)Nc1cccc(C(=O)O)c1,0,0,+,0,0,67
O=C(NCc1ccccc1Cl)c1csc(COCCO)n1,0,0,-,-,-,-
CCOC(=O)C1(C)/C(=N/Nc2ccccc2)C(=O)C(=O)N1c1ccccc1 (centres undefined),0,0,0,99.2,0,0
C=CCN1C=C2C(=O)C(C)(OC(=O)c3ccc(OC)cc3)C(=O)C(c3ccco3)=C2C=C1CCCC (centres undefined),0,0,?,0,0,?
CCn1c(-c2cccc(Cl)c2)n[nH]c1=S,0,0,0,95,0,0
CNC(=S)/N=C/NOCc1ccc(Cl)cc1Cl,0,0,0,0,0,0
Cc1ncc(CO)c(CNc2ccc(Oc3ccccc3)cc2)c1O,0,0,0,0,-87,0
CCC(C)N(C(=O)COC(=O)CSc1ccc(C)c(C)c1)C1CCS(=O)(=O)C1 (centres undefined),0,0,-,-,-,-
COC(=O)c1sccc1NC(=S)Nc1cc(C)cc(C)c1,0,38,0,0,0,0
O=c1[nH]c(CN2CCc3ccccc3C2)nc2ccccc12,0,40.7,0,0,0,0
SMILES,ABCB6 inh 2,MLLE-PAM2 inh,PABP polyA inh,PHOSPHO1 block,AI-2 QS mod,eIF4H inh
CCOC(=O)[C@]12CCC=C1N(Cc1cccc3ccccc13)C(=O)[C@H](CC(=O)NCc1ccc(OC)c(OC)c1)C2,0,-,-,-,-,-
CS(=O)(=O)c1ccc(C(=O)OCC(=O)Nc2cccnc2Cl)cc1[N+](=O)[O-],0,0,-,-,-,-
Clc1ccc(OCCSCc2nc3ccccc3[nH]2)cc1,0,0,0,69,0,0
CCCC1CC(=O)OC1(C)C(=O)CSc1n[nH]c(-c2ccccc2)n1 (centres undefined),-,-,0,0,0,0
COc1ccc(CCNC(=O)c2ccc(OCc3c(C)noc3C)cc2)cc1OC,0,0,-,-,-,-
O=C(NC(=S)NC1CCSC1=O)c1ccc([N+](=O)[O-])cc1 (centres undefined),0,48,0,0,0,0
CCOC(=O)Oc1ccc2c(=O)c(Oc3cc(C)cc(C)c3)coc2c1,0,0,0,0,0,0
O=c1nc2n(c3sc4c(c13)CCCC4)C(CBr)CS2 (centres undefined),0,39.7,0,0,0,0
Cc1cccc(OCC(=O)Nc2nnc(-c3ccco3)s2)c1,0,0,0,0,0,0
O=C(CC[C@H]1O[C@@H](n2cnc3c(NC(=O)c4ccccc4)ncnc32)[C@H](O)[C@@H]1O)NCCCN1CCCC1=O,0,0,-,-,-,-
CC(C)(C)c1ccc(CC(=O)N2CCC2(C)C(=O)Nc2cccc3c2CCCC3)cc1 (centres undefined),0,0,-,-,-,-
O=C(Nc1ccc(Cl)c(Cl)c1)Nc1nnc(-c2ccncc2)s1,0,0,+,0,-,74
COc1ccccc1Cc1c(-c2ccco2)nc2c(C)cc(Br)cn12,0,0,-,-,-,-
COc1ccc(C2NC(=S)N3C(c4ccc(OC)cc4)NC(=S)N23)cc1 (centres undefined),0,0,0,97.5,0,0
CCN1C(=O)/C(=C\N(C)C)c2ccccc21,0,0,0,0,0,0
COc1ccccc1NC(=S)NNC(=O)c1cc(C)n(C)n1,0,0,0,70,0,0
OCC[C@@H]1C[C@H](O)[C@@H](O)[C@]2(OCc3ccc4ccccc4c32)O1,0,0,-,-,-,-
O=C(O)COc1ccc2c(c1)O/C(=C\c1cccs1)C2=O,0,0,0,0,0,0
Cc1c(Cl)c(C(=O)NNC(=S)Nc2ccccc2)nn1C,0,0,0,66.0,0,0
COc1ccc(NC(=O)c2cc(C3CCCCN3S(=O)(=O)c3cn(C)cn3)on2)c(C)c1 (centres undefined),0,0,-,-,-,-
Cn1c(CCC(=O)O)nc2cc(S(=O)(=O)N3CCCCC3)ccc21,0,39.0,-,-,-,-
CCCCSc1nc2c(cc1C#N)CCC2,0,0,0,0,0,0
Cc1ccc(-c2ccnc3nc(-n4cccc4)nn23)o1,0,0,+,0,0,56
CCN(C(=O)Cn1cc(C(=O)C(=O)N2CCOCC2)c2ccccc21)c1ccccc1,0,0,0,73,0,0
Cc1ccccc1NC(=O)COC(=O)c1ccc(S(C)(=O)=O)c([N+](=O)[O-])c1,0,0,0,60,0,0
SMILES,ABCB6 inh 2,MLLE-PAM2 inh,PABP polyA inh,PHOSPHO1 block,AI-2 QS mod,eIF4H inh
CC(=O)Nc1nc(=S)n(-c2ccccc2)[nH]1,0,0,0,96,0,0
Cc1nn(CC(=O)N(C)C)c(=O)c2ccccc12,0,0,0,0,0,0
NC(=O)C1CCN(c2nc(-c3ccc(Br)cc3)cs2)CC1,0,0,0,0,0,0
CNc1ncnc2c1ncn2[C@H]1CN(CCOC)C[C@@H](CO)O1,0,0,-,-,-,-
O=C(c1ccccc1F)N1CCN=C1SCc1cccnc1,0,0,0,0,0,0
O=C(c1ccc(CSc2ccc(Cl)cc2)o1)N1CCOCC1,0,0,-,-,-,-
O=C(CCl)c1ccc(Cc2ncc(C(F)(F)F)cc2Cl)s1,0,0,0,77,0,0
CCOC(=O)CSC1=C(C#N)C(c2ccc(C)cc2)C2=C(CCCC2=O)N1 (centres undefined),0,0,0,92,0,0
C=CCn1c(COc2ccccc2-c2ccccc2)nnc1SCC(=O)NC(=O)NCc1ccco1,0,0,0,0,0,0
